Shown are actives, neighbours in structure and some others; about 4.7% of the full set was active somewhere.
proKLK7 act: activators of human kallikrein-7 zymogen; P49862; purified proKLK7, EDANS-DABCYL substrate fluorescence; 100% is mature enzyme control, 0% vehicle; activation, % at 7 µM; 370,000 compounds, 0.9% hits; AID 652039;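 active = activation above the mean of all tested compounds plus 3 SD, computed per campaign excluding outliers beyond control limits, cut at about 13% in these data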
ADAM10 inh: inhibitors of human ADAM10 | O14672 | recombinant ADAM10, EDANS/DABCYL FRET peptide cleavage, 3 h | inhibition, % at 7 µM | 370,000 compounds, 0.62% hits | AID 720582;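 active = inhibition above a per-campaign cutoff equal to the mean of compounds falling between control-based bounds plus 3 SD, cut at about 20% in these data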;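 also: 0% = DMSO wells while the 100% control is not disclosed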
ADAM17 inh: ADAM17 inhibition, QFRET primary screen; P78536; recombinant ADAM17, EDANS/DABCYL FRET peptide cleavage; inhibition, % at 6.95 µM; 370,000 compounds, 0.83% hits; AID 720648;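 active = inhibition above the mean of compounds lying between control limits plus 3 SD, set per campaign, cut at about 8.5% in these data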;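 also: 0% = DMSO-only wells as the low control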
MPTP inh: blocks calcium-induced mitochondrial swelling | inhibition, % at 10 µM | 360,000 compounds, 1.4% hits | isolated mouse mitochondria, Ca2+ swelling absorbance, 30 min;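 active = inhibition of 50% or more, scaled per plate between neutral and stimulator controls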;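 also: 0% = DMSO wells given calcium and 100% = 1 mM EGTA wells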
DSG3 Ab inh: blocks pemphigus antibody binding to human desmoglein-3 | DSG3-coupled beads, scFv-anti-DSG3-GFP binding, flow cytometry; stronger effect = lower value | AID 588358 | binding (percent of control), % at 10 µM | 310,000 compounds, 0.48% hits | P32926;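 active = binding more than 3 SD below its plate's average and above zero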
rCAG RNA binder: binds r(CAG) RNA repeats | inhibition, % at 3 µM | 370,000 compounds, 1.3% hits | r(CAG) RNA repeat, TO-PRO-1 dye displacement fluorescence | AID 651821;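 active = inhibition above the plate cutoff, the mean of all test compounds on that plate plus 3 SD, cut at about 35% in these data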;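 also: 0% = DMSO alone and 100% = 100 µM mitoxantrone as full dye displacement; higher means more dye released from RNA so lower well fluorescence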
proKLK7 act conf: proKLK7 activation, confirmation; shares compounds with proKLK7 act; purified proKLK7, EDANS-DABCYL substrate fluorescence; scaled: vehicle 0, mature enzyme 100; activation, % at 7 µM; 3,200 compounds, 68% hits;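 active = activation, as change over the incubation, above the mean of all tested compounds plus 3 SD, cut at about 13% in these data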
EDANS-DABCYL int: optically interferes with EDANS-DABCYL signal, flagging KLK7 hits; shares compounds with proKLK7 act; EDANS-DABCYL substrate fluorescence interference, no enzyme, 4 h; solvent 0%, active enzyme control 100%; activation, % at 7 µM; 3,200 compounds, 80% hits; AID 686952;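 active = activation above the all-compound mean plus 3 SD, ignoring values outside control-based bounds, cut at about 4.8% in these data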;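 also: value is the 4 h activation minus the activation read at time zero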
K7 EDANS ctr: EDANS fluorescence interference in dose response, no enzyme. shares compounds with proKLK7 act. EDANS-DABCYL peptide fluorescence interference. EC50, µM. 250 compounds, 20% hits. AID 720493;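 active = compounds that raise the fluorescence signal in this interference counterscreen, with EC50 at or below 10 µM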;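 also: intact quenched peptide substrate alone read at 355 nm excitation and 520 nm emission; signal is fluorescence gain from T0 to T4 after four hours at room temperature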
Numbers without * were called inactive; i = inactive; ? = inconclusive; . = no result given.

SMILES | proKLK7 act | ADAM10 inh | ADAM17 inh | MPTP inh | DSG3 Ab inh | rCAG RNA binder | proKLK7 act conf | EDANS-DABCYL int | others
Cc1cc(C)n2cc(CSc3ncn[nH]3)nc2n1 | 28* | i | -167 | -4 | 114 | -1 | 8 | 6.8*
Cc1ccc(C)c(NS(=O)(=O)c2cc(C(=O)Nc3ccccc3-c3ccccc3)ccc2C)c1 | 0 | 18 | 5 | 0 | 107 | 10 | . | .
CC1=CN2C(=N)/C(=C/c3ccco3)C(=O)N=C2S1 | 2 | -171 | -71 | -1 | 105 | 6 | . | .
O=c1c2cc(N3CCOCC3)ccc2[nH]c(=S)n1Cc1ccccn1 | 80* | -265 | -57 | 0 | . | -3 | 21* | 20*
Cc1cc(C)cc(Cn2c3ccc(NC(=S)NC4CCCCC4)cc3c(=O)n2C)c1 | -22 | i | -222 | 0 | . | 3 | . | .
CCN(CC)Cc1c(O)c(Cl)cc2c(C)c(C)c(=O)oc12 | 58* | i | i | 0 | 98 | 5 | 66* | 83*
c1ccc2c(N3CCOCC3)nc(N3CCOCC3)nc2c1 | -4 | i | -288 | 0 | ? | -4 | . | .
CC(C)(C)OC(=O)/C=C/[C@@H](CCCCl)Sc1ccc(C(C)(C)C)cc1 | 0 | 12 | 6 | . | . | 4 | . | .
O=C(CSc1nc2nc(-c3cccs3)cc(C(F)(F)F)c2c(=O)[nH]1)C(F)(F)F | 67* | i | i | 2 | 102 | 13 | 278* | 260*
COc1ccccc1-c1c(C)oc2c(CN3CCN(C)CC3)c(O)ccc2c1=O | 62* | i | i | 2 | 101 | 1 | 60* | 74*
CCCNC(=S)NNC(=O)c1cc(-c2cccnc2)nc2ccccc12 | 2 | -21 | -9 | -1 | 97 | 20 | . | .
C=C(C)Cn1c2ccc(NC(=O)NCc3ccccc3)cc2c(=O)n1C | 28* | i | i | -1 | . | 1 | 32* | 26* | K7 EDANS ctr=>70
O=C1c2ccccc2C(=O)N1CCCCN(C(=O)c1ccco1)c1ccc(Cl)cc1 | 0 | 5 | -3 | -5 | 97 | 0 | . | .
O=C(N[C@H](C(=O)N1CCC[C@H]1C(=O)NC1CCCC1)C1CCCCC1)C1CCCC1 | 0 | -6 | -2 | . | . | -1 | . | .
COc1ccc2nc3ccccc3[n+]([O-])c2c1 | 27* | i | -140 | -3 | 91 | -20 | 32* | 34*
COC(=O)c1ccc(N2C(c3cc(OC)cc(OC)c3)=Cc3ccc(-c4cccnc4)cc3C2CC(=O)C2CC2)cc1 (centres undefined) | 62* | i | -234 | 2 | . | 10 | 29* | -10 | K7 EDANS ctr=>70
COc1ccc(OC)c(/C=C/C(=O)OCC(=O)NCc2ccco2)c1 | 23* | -130 | -41 | 0 | 106 | 5 | 17* | 14* | K7 EDANS ctr=>70
CCOC(=O)c1cnn2c(C)cc(-c3ccc(F)cc3)nc12 | 26* | i | -236 | -2 | 101 | -4 | -4 | 17*
CCCCN(CC)CCNC(=O)CCC(=O)Nc1ccc2nc(N3CCN(C)CC3)cc(C)c2c1 | 78* | i | i | 1 | 98 | -8 | 106* | 115*
COc1ccccc1NS(=O)(=O)c1cccc(C(=O)N/N=C/c2cn(-c3ccccc3)nc2-c2ccccc2)c1 | 18* | -26 | 1 | 3 | 116 | 15 | -50 | -56
C#CCn1c(=NC(=O)c2sc3ccccc3c2Cl)sc2cc(S(N)(=O)=O)ccc21 | 30* | -23 | -11 | 1 | 109* | -2 | -1 | 2
COc1cc2c(cc1OC)C1CCN3C(=O)CCC3N1CC2 (centres undefined) | 20* | -164 | -39 | -1 | 104 | 0 | 24* | 19* | K7 EDANS ctr=i
Cc1nc2nc(N)nc(OCc3ccccc3)c2nc1C | 59* | i | i | 2 | 108 | 6 | 75* | 80*
COc1ccc(CNC(=O)C2=CC(c3ccc(OC)c(OC)c3)=NS(=O)(=O)N2C)cc1 | 0 | 1 | 0 | -2 | 91 | 4 | . | .
CCc1c(Cc2ccccc2)ncn1CCc1ccccc1OC | 0 | -2 | 0 | . | . | 4 | . | .
SMILES | proKLK7 act | ADAM10 inh | ADAM17 inh | MPTP inh | DSG3 Ab inh | rCAG RNA binder | proKLK7 act conf | EDANS-DABCYL int | others
Cc1ccc(Cl)cc1NC(=O)C1CCCCC1C(=O)O (centres undefined) | 15* | -3 | -2 | -1 | 98 | 0 | 2 | 0
Cc1cc(C)c2cc3c(N)c(C(=O)N4CCOCC4)sc3nc2c1 | 19* | -374 | -131 | -1 | 104 | 9 | -9 | -8
COC(=O)c1c(NC(=O)/C=C/C(=O)O)sc(C)c1-c1ccc(C)cc1 | 0 | -10 | 3 | -1 | 88 | 21 | . | .
CC(=O)Nc1oc(-c2cccc3ccccc23)nc1C#N | 78* | i | -420 | 1 | 111 | 5 | 72* | 72*
Cc1ccc2nc3c(cc(C(=O)NCC4CCCO4)c(=N)n3CCCOC(C)C)c(=O)n2c1 (centres undefined) | 106* | i | i | 0 | 96 | -1 | 45* | 44*
N#Cc1cccc(NC(=O)OC2CC3CC2[C@H]2CCCCN2[C@H]3Cc2ccccc2)c1 (some centres undefined) | 0 | 5 | 2 | . | . | 6 | . | .
COCc1[nH]nc2c1C(c1ccc(C)cc1)N(c1ccc(OC)cc1)C2=O (centres undefined) | 1 | -4 | -4 | . | . | 2 | . | .
COc1ccc(NC(=O)N2CCCC(c3nc(-c4ccc(OC)cc4)no3)C2)cc1 (centres undefined) | 0 | 8 | 3 | 11 | 90 | -5 | . | .
Clc1ccc(-c2cnc3cccnn23)cc1 | 32* | i | -265 | 2 | . | 2 | 37* | 22* | K7 EDANS ctr=>70
CCOC(=O)c1c(-c2ccc(C)cc2)csc1NC(=O)c1ccc(N2C(=O)CCC2=O)cc1 | 0 | -1 | 0 | 1 | 98 | 1 | . | .
CCOC(=O)C1=C(C)Nc2ccccc2N/C1=N\S(=O)(=O)c1cccc(Cl)c1 | 0 | -6 | -1 | 4 | . | 33 | . | .
O=Cc1ccc(N2N=C(c3ccccc3)CC2c2ccccc2)cc1 (centres undefined) | -41 | -168 | -84 | 1 | ? | 8 | . | .
CCN(CC)C(=O)Cn1cc(C(=O)C(=O)Nc2ccc3c(c2)OCO3)c2ccccc21 | 57* | 10 | 5 | 0 | 99 | 5 | 24* | 44*
